# Measured values as given in PubChem BioAssay (NCATS).
# Values without a mark were called inactive. Records with an inconclusive call do not appear. Calls of active or inactive are those of the source. Unless noted, the call rests on the fitted dose curve; in most records, active means well fitted curve in the direction sought with a large enough effect; inconclusive means small, poorly fitted or top-dose-only effect, or another doubt; inactive means no such curve, though single readings can be large; an effect the other way counts as inactive or inconclusive.
# Assays:
# [1] = Cell Viability - HepG2 (AID 433; calls by dose curve;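 further: potency means the concentration at half of the fitted maximal effect; potency for ATP loss meaning cytotoxicity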); conditions: qHTS
# Method in brief: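 Cytotoxicity is scored as loss of intracellular ATP in HepG2 cells exposed to compounds for 40 h. Concentration-response curves, normalized to DMSO and 100 uM tamoxifen, give AC50 values.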
# [2] = Cell Viability - HUV-EC-C (AID 542); conditions: HUV-EC-C endothelial cell viability, qHTS; series mostly up to 92.2 µM; further: potency means the concentration at half of the fitted maximal effect; nearly all actives have a fitted effect of over 35% in size
# Method in brief: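 Decrease in cellular ATP, quantified by luciferase luminescence, reflects toxicity in normal human vascular endothelial HUV-EC-C cells given compound for 40 hr in complete culture medium. Values are AC50s from concentration-response curves.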
# [3] = Cell Viability - Mesenchymal (AID 546); conditions: mesenchymal cells viability, qHTS; series mostly up to 91.7 µM;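 further: cells exposed to compound for 40 hours before reading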
# Method in brief: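 Human kidney mesenchymal cells from normal renal glomeruli, 1000 cells/well, rested 5 hr at 37 °C, then treated 40 hr at 37 °C in complete medium. Cellular ATP read by CellTiter-Glo luminescence; AC50 from Hill-equation fits.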
# [4] = Cellular Toxicity (caspase-3) NIH 3T3 (AID 666); conditions: NIH 3T3 caspase-3 activation, apoptosis/toxicity, 0% DMSO, 100% is 100 µM tamoxifen; series mostly up to 92.2 µM;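 further: caspase signal read after 16 h compound exposure; 0% = DMSO basal and 100% = 100 µM tamoxifen stimulation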
# Method in brief: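 Concentration-response qHTS in NIH 3T3 mouse fibroblasts scores caspase-3/7 activation as rising luminescence after 16 hr compound exposure. Signals are scaled between DMSO-only and 100 uM tamoxifen.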
# [5] = Cell Viability - LYMP2-005 (AID 967); conditions: LYMP2-005 lymphoblastoid cell viability; series mostly up to 92.2 µM;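 further: plate controls were DMSO only for no effect and 92 µM tetraoctylammonium bromide control for full effect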
# Method in brief: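 qHTS viability screen in LYMP2-005 cells: 24 h at 37 C with compound, ATP luminescence via CellTiter-Glo, AC50 from Hill curves.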
# [6] = Cell Viability - LYMP2-021 (AID 974); conditions: LYMP2-021 lymphoblastoid cells viability; series mostly up to 92.2 µM;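 further: compound exposure lasts 24 hours at 37 °C; on the % scale 0 is the no-effect control and ±100 the full control effect; nearly all actives have a fitted effect of over 55% in size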
# Method in brief: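 Concentration-response cytotoxicity in a human lymphoblastoid line: 24 hr treatment at 37 C in complete culture medium, tetraoctylammonium bromide as positive control, luminescent ATP quantitation as viability measure.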
# [7] = qHTS assay to identify small molecules that stimulate interleukin-8 (IL-8) secretion (AID 651758; active means well fitted activation curve with a large enough effect in the signal ratio; the % refers to the signal ratio; further: 0% is about no effect); conditions: HTRF ratio (665/615); series mostly up to 92.2 µM
# Method in brief: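 THP-1 cells (2000/well) exposed to compound 16 h at 37 C; secreted IL-8 then detected by HTRF with cryptate- and XL665-labelled anti-IL-8 antibody pair after 1-3 h at room temperature.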
# [8] = Cell Viability - BJ (AID 421; calls by dose curve;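 further: potency means the concentration at half of the fitted maximal effect; cells exposed to compound for 40 hours at 37 °C before readout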); conditions: BJ fibroblast viability, qHTS
# Method in brief: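 Cytotoxicity in human BJ foreskin fibroblasts is scored as loss of cellular ATP after a 40-hour exposure, measured by luciferase luminescence. Controls are DMSO and 100 uM tamoxifen.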
# [9] = Cell Viability - Jurkat (AID 426;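 active means dose-dependent loss of cell ATP signal giving a full or clear fitted curve, ranked by lower potency value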;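 further: potency means the concentration at half of the fitted maximal effect; cells exposed to compound for 40 hours at 37 °C before ATP read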); conditions: qHTS
# Method in brief: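 Seed 5000 Jurkat E6-1 cells/well; add compound; incubate 40 hr at 37 °C; add CellTiter-Glo; wait 20 min at room temperature; read luminescence. Fit concentration-response with Hill equation for AC50.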
# [10] = Cell Viability - SK-N-SH (AID 435; calls by dose curve;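 further: potency means the concentration at half of the fitted maximal effect; compound exposure lasted 40 h at 37 °C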); conditions: SK-N-SH neuroblastoma cell viability qHTS
# Method in brief: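 Cells seeded at 1500 per well and incubated 5 hr at 37 °C. Compound added, then 40 hr at 37 °C. CellTiter-Glo added, 20 min at room temperature, luminescence read.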
# [11] = Cell Viability - N2a (AID 540); conditions: N2a mouse neuroblastoma cell viability; at 92.2 µM (top of the series);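 further: cells exposed to compound for 40 h at 37 °C; plate controls were DMSO alone for no effect and tamoxifen control for full effect; nearly all actives have a fitted effect of over 45% in size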
# Method in brief: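 First, 1500 N2a cells per well incubate 5 hr at 37 °C; next, compounds are added and incubated 40 hr at 37 °C; finally CellTiter-Glo is added and luminescence read after 20 min, with AC50 derived by Hill modeling.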
# [12] = Cell Viability - NIH 3T3 (AID 541); conditions: NIH 3T3 cell viability, qHTS; activity change, negative = cytotoxicity: at 92.2 µM (top of the series); further: potency means the concentration at half of the fitted maximal effect; nearly all actives have a fitted effect of over 25% in size
# Method in brief: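 AC50 values reflect concentration-dependent loss of intracellular ATP in NIH 3T3 cells after 40 hr treatment in complete culture medium, quantified by luciferase-based luminescence.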
# [13] = Cellular Toxicity (caspase-3) Jurkat (AID 655); conditions: Jurkat caspase-3 activation, luminescence, DMSO = 0%, tamoxifen = 100%; at 92.2 µM (top of the series);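 further: cells exposed to compound for 16 h at 37 °C before reading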
# Method in brief: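 Caspase 3/7 activation is scored as increased luminescence in Jurkat cells cultured with compound for 16 hours in complete medium. AC50 values come from Hill fits of qHTS concentration-response data normalized to DMSO and 100 uM tamoxifen controls.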
# [14] = Cellular Toxicity (caspase-3) SHSY5Y (AID 657); conditions: SH-SY5Y caspase-3 activation, DMSO zero, 10 µM staurosporine = 100%; series mostly up to 91.7 µM
# Method in brief: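 Cells plated and incubated 5 h at 37 °C, dosed over a concentration range, incubated 16 h, then given Caspase-Glo 3/7 reagent for 1 h at room temperature before luminescence reading. Staurosporine (10 uM) defined full stimulation.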
# [15] = Cellular Toxicity (caspase-3) MRC-5 (AID 659); conditions: MRC-5 cells, luminescence, normalized: DMSO 0%, 10 µM staurosporine 100%; series mostly up to 91.7 µM
# Method in brief: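 MRC-5 human normal lung fibroblasts, 1500 cells/well, treated 16 h at 37 °C in complete medium. Caspase 3/7 measured by Caspase-Glo luminescence after 1 h at room temperature. Normalized to DMSO and 10 uM staurosporine; AC50 from Hill fit.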
# [16] = Cellular Toxicity (caspase-3) Mesangial (AID 660); conditions: mesangial cells, normalized: DMSO 0%, 100 µM tamoxifen 100%; series mostly up to 91.7 µM;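 further: combined caspase 3 and 7 activity read by Caspase-Glo luminescence; cells exposed to compound for 16 h before the caspase read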
# Method in brief: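 Concentration-response qHTS: compound-induced rise in caspase 3/7 luminescence in human mesangial cells after 16 h, normalized to DMSO and 100 uM tamoxifen controls.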
# [17] = Cellular Toxicity (caspase-3) Hek293 (AID 664); conditions: HEK293 caspase-3 activation, DMSO = 0%, 100 µM tamoxifen = 100%; series mostly up to 92.2 µM;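 further: cells exposed to compound for 16 h at 37 °C before readout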
# Method in brief: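 Activation of caspase-3/7 is measured as increased luminescence from cleaved peptide-aminoluciferin substrate in HEK293 cells treated 16 hours at 37 °C. AC50 values come from Hill-equation fits of concentration-response data.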
# [18] = target: Androgen receptor (Homo sapiens) (UniProt P10275); experiment: qHTS assay for small molecule antagonists of androgen receptor signaling (AID 588516; active means well fitted curve in the direction sought with a large enough effect in the signal ratio, with a control signal flat, not every such curve was filed as active; the % refers to the signal ratio; further: on the % scale 0 is the no-effect control and ±100 the full control effect); conditions: AR-UAS-bla HEK293, beta-lactamase ratio, antagonist mode, 16 h; series mostly up to 76.8 µM
# Sequence of Androgen receptor (Homo sapiens) (P10275 whole entry, looked up): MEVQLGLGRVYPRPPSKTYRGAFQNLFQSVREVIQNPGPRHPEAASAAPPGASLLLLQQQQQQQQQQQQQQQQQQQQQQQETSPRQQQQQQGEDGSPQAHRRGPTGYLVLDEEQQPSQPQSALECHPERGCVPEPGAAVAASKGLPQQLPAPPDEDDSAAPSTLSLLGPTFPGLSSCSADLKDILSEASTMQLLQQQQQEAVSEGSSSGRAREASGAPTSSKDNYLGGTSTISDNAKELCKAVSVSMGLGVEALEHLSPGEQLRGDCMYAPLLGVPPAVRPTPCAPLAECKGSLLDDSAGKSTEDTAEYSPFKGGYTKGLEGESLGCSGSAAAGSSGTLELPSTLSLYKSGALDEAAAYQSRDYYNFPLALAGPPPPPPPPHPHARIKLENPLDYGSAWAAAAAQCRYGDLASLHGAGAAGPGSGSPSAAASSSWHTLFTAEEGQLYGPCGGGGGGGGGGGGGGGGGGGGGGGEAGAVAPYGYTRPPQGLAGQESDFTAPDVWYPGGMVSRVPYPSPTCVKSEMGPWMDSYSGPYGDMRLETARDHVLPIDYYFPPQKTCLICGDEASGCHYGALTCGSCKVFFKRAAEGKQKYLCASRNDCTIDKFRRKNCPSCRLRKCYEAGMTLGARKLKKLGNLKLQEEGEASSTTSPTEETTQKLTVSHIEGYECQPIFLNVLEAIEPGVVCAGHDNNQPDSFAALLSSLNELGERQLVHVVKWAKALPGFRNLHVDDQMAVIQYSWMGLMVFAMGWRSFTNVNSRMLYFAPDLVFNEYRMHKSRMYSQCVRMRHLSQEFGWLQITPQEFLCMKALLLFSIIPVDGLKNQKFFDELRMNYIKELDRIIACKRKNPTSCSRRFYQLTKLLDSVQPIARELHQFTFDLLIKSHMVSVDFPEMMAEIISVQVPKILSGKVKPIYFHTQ
# Method in brief: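 Antagonist-mode qHTS: inhibition of R1881 (10 nM)-driven beta-lactamase expression in GripTite HEK 293 cells is measured after 16 h; values are Hill-derived IC50s normalized between R1881 and DMSO wells.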
# [19] = target: Bile acid receptor (Homo sapiens) (UniProt Q96RI1); experiment: qHTS assay for small molecule agonists of farnesoid X receptor signaling (AID 588527; calls by dose curve;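 further: 0% = vehicle basal and 100% = reference agonist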); conditions: HEK293T FXR-UAS-bla, beta-lactamase ratio, 16 h; stronger effect = higher value
# Sequence of Bile acid receptor (Homo sapiens) (Q96RI1 whole entry, looked up): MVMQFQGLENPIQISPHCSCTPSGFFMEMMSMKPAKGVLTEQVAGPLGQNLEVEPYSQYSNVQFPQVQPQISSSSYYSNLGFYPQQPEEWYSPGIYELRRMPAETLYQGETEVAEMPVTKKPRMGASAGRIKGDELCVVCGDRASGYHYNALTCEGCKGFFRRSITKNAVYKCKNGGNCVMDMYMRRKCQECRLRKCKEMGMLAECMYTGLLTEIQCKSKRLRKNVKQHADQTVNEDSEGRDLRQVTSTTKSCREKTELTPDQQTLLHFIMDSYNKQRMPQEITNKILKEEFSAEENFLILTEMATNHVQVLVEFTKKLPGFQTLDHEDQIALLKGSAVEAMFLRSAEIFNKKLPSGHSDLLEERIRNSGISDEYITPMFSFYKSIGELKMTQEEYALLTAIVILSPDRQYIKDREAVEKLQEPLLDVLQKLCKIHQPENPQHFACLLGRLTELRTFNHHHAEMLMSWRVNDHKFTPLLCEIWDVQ
# Method in brief: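 Read-out: beta-lactamase reporter fluorescence with CCF4 substrate in GeneBLAzer FXR-UAS-bla HEK293T cells, after 16 h compound exposure at 37 C. Response scaled between DMSO basal (0%) and chenodeoxycholic acid at 100 uM (100%).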
# [20] = target: Glucocorticoid receptor (Homo sapiens) (UniProt P04150); experiment: qHTS assay for small molecule agonists of glucocorticoid receptor signaling (AID 588532; active means well fitted curve in the direction sought with a large enough effect in the signal ratio, with a control signal flat; the % refers to the signal ratio;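 further: 100% = dexamethasone at 0.1 µM and 0% = DMSO only wells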); conditions: HeLa MMTV-bla, beta-lactamase ratio, agonist, 18 h; stronger effect = higher value; percent of dexamethasone control, DMSO zero
# Sequence of Glucocorticoid receptor (Homo sapiens) (P04150 whole entry, looked up): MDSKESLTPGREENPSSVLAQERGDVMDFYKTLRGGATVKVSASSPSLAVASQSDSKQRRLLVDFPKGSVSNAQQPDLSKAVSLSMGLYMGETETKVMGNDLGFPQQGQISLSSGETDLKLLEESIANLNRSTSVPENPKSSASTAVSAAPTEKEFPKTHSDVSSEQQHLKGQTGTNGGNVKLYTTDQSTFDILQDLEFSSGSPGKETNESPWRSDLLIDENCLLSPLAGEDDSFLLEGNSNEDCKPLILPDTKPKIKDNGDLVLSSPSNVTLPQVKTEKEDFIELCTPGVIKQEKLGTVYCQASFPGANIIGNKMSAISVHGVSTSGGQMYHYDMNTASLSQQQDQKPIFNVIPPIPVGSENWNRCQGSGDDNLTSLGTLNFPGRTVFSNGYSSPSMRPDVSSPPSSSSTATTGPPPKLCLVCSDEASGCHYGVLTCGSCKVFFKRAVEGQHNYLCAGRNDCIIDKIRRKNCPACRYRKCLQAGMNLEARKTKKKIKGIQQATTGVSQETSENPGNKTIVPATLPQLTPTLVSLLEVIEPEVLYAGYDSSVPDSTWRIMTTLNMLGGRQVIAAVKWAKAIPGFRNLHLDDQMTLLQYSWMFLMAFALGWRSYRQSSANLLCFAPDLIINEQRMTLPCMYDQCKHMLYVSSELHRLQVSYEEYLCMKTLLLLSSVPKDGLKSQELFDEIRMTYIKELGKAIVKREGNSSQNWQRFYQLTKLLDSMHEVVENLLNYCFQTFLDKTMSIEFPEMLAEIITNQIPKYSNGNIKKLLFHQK
# Method in brief: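 HeLa GRE-bla reporter cells; 18 h compound exposure at 37 C; 2 h CCF4 loading at room temperature; fluorescence at 460 and 530 nm; EC50 by Hill equation.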
structure (smiles),measurement,setting,value
CCCCCCCCCc1ccc(O)cc1,Potency,[1],> 92 µM
same,Potency,[2],31.6 µM (active)
same,outcome,[3],inactive
same,outcome,[4],inactive
same,Potency,[5],inactive
same,Potency,[6],inactive
same,Potency,[7],inactive
O=C1C(Cl)=C(Cl)C(=O)C(Cl)=C1Cl,Potency,[8],50.5 µM (active)
same,Potency,[9],9.41 µM (active)
same,Potency,[10],40.5 µM (active)
same,"activity change, negative = cytotoxicity",[11],-88.2% (active)
same,Potency,[12],31.6 µM (active)
same,caspase-3 activation,[13],-9.68%
same,outcome,[14],inactive
same,outcome,[15],inactive
same,outcome,[16],inactive
same,outcome,[17],inactive
CCS(=O)CCSP(=O)(OC)OC (stereo not drawn),Potency,[18],inactive
O=C(O)COc1cc(Cl)c(Cl)cc1Cl,Potency,[18],inactive
same,activation,[19],-6.14%
CC(C)OC(=O)Nc1cccc(Cl)c1,activation,[19],2.06%
CCCCSP(=O)(SCCCC)SCCCC,activation,[20],-15%
N#Cc1c(Cl)cccc1Cl,activation,[20],0.597%
